The list is not random: actives were taken first. Their share in the collection is about 3.1%.
RGS12 GoLoco inh: RGS12 GoLoco-Gai1 interaction inhibition. P63096. Gai1:RGS12 GoLoco peptide FP, rhodamine, 10 min. Potency, µM (titrated, usually from 61.6 µM), usual class: inhibitors. 0.44% of 230,000 active. AID 880; active means well fitted inhibition curve with a large enough effect, not every such curve was filed as active; inactive means no such curve, though single readings can be large or run the other way; further: nearly all actives have a fitted effect of over 30% in size
Tau fibril ThT: inhibitors of human tau fibril formation, thioflavin T binding. P10636. Potency, µM (doses to about 57.4 µM), most hits filed as inhibitors. AID 1460. 2.1% of 270,000 active. recombinant tau K18 P301L, heparin-induced fibrillization, ThT fluorescence; further: nearly all actives have a fitted effect of over 55% in size
Target sequence (P10636 561-689 P618L limits assumed): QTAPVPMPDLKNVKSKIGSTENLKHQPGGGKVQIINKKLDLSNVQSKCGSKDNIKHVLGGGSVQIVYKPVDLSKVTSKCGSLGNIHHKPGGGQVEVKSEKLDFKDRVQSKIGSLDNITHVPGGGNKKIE
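Heparin-induced fibrillization of the P301L-mutant K18 repeat-domain fragment of human tau was followed by ThT binding in quantitative high-throughput format.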
Tau fluor cs: counter-screen for tau fibril formation inhibitors. tau K18 P301L Alexa594 fluorescence, heparin fibrillization. Potency, µM (doses to about 57.7 µM). 0.93% of 280,000 active; further: nearly all actives have a fitted effect of over 55% in size
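Human tau K18 P301L (15 uM unlabeled, 0.24 uM Alexa 594-labeled) in 100 mM sodium acetate pH 7 with 20 uM heparin, 6 hr at 37 C. ThT 30 uM added, 1 hr ambient; Alexa 594 FP and total fluorescence read at 555/632 nm.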
Tau fibril FP: inhibitors of human tau fibril formation. 0.39% of 280,000 active. AID 1468. K18 P301L tau heparin fibrillization, Alexa594 FP, 6 h. Potency, µM (series often up to 57.7 µM), usual class: inhibitors; further: nearly all actives have a fitted effect of over 55% in size
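Quantitative HTS format: compounds meet 15 uM recombinant K18 P301L tau and Alexa 594-tau tracer in 100 mM sodium acetate pH 7; 20 uM heparin triggers fibrillization at 37 C over 6 hr; FP gives the signal.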
TexasRed fluor: alters Texas Red total fluorescence, flagging assay interference; TRb/SRC2 Texas Red total fluorescence interference; 0.29% of 280,000 active; Potency, µM (series often up to 106 µM); AID 1479; active means well fitted curve in either direction with a large enough effect; inconclusive means small, poorly fitted or top-dose-only effect
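Human TRb ligand-binding domain at 0.6 uM with 20 nM Texas Red SRC2 peptide in Tris buffer containing 1 uM T3 and 5% DMSO, incubated with compound 5 h at ambient temperature. Total fluorescence (555/632 nm) calculated as parallel + 2 × perpendicular.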
TRb SRC2 PPI: TRbeta-SRC2 interaction inhibition | P10828 | TRbeta-SRC2 peptide binding, fluorescence polarization; receptor liganded with 1 µM T3 | AID 1469 | Potency, µM (doses to about 106 µM), hits mostly inhibitors | 0.065% of 280,000 active; further: nearly all actives have a fitted effect of over 50% in size
Target sequence (P10828 whole entry, looked up): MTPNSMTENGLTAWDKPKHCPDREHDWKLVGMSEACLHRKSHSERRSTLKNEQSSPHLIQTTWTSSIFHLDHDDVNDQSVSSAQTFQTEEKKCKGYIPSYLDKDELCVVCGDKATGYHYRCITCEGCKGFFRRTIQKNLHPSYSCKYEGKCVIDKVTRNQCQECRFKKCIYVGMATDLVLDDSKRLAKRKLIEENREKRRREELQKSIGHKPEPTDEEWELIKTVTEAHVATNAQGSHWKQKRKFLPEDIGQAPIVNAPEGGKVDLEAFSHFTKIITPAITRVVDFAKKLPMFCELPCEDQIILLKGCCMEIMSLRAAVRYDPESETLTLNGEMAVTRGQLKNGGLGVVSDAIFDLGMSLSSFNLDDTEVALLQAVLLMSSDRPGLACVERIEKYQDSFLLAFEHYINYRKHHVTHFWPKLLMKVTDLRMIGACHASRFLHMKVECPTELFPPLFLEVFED
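Quantitative HTS by FP: 0.6 uM TRb LBD, 20 nM labeled SRC2 20-mer, 1 uM T3, 5% DMSO; 5 hr ambient incubation; % activity per concentration and potencies from concentration series.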
Numbers stand for hits; n = inactive; u = inconclusive; x = no result shown; ! = repeats disagree; [ ] = dose if it differs, or a comment. Unless noted, the call rests on the fitted dose curve; in most records, active means well fitted curve in the direction sought with a large enough effect; inconclusive means small, poorly fitted or top-dose-only effect, or another doubt; inactive means no such curve, though single readings can be large; an effect the other way counts as inactive or inconclusive.

SMILES	RGS12 GoLoco inh	Tau fibril ThT	Tau fluor cs	Tau fibril FP	TexasRed fluor	TRb SRC2 PPI
COc1cc(OC)cc(C(=O)Nc2ccc3nc4c(c(Nc5ccc(OC)c(OC)c5)c3c2)CCCC4)c1	x	31.6µM	17.8µM[quencher]	u	n	n
Nc1ccc2nc(-c3ccccn3)[nH]c2c1	n	25µM	u	n	n	n
O=C(Nc1ccc(N2CCOCC2)cc1)Nc1ccc2nc(-c3ccco3)c(-c3ccco3)nc2c1	n	n	n	n	n	n
CC1CC(CC(=O)Nc2nc(-c3ccccc3)cs2)C(=O)O1 (centres undefined)	n	n	n	n	n	n
Cc1cccc(NC(=S)NNC(=O)c2cccc([N+](=O)[O-])c2)c1	n	u	n	n	n	n
CC(C)(C)NC(=O)NC(=O)COc1ccccc1C#N	n	n	n	n	n	n
Cc1ccc(NC(=O)c2ccc(NCCc3ccccc3)c([N+](=O)[O-])c2)cc1F	n	u	u	n	n	n
O=C(O)c1ccccc1-c1c2cc(Br)c(=O)c(Br)c-2oc2c(Br)c(O)c(Br)cc12	x	x	x	x	28µM[fluorescent]	u
Cc1ccc(N=Nc2c(O)ccc3n[nH]nc23)cc1	n	3.5µM	u	n	n	n
O=C(OCC1OC(OC(=O)c2cc(O)c(O)c(OC(=O)c3cc(O)c(O)c(O)c3)c2)[C@@H](OC(=O)c2cc(O)c(O)c(OC(=O)c3cc(O)c(O)c(O)c3)c2)C(OC(=O)c2cc(O)c(O)c(OC(=O)c3cc(O)c(O)c(O)c3)c2)C1OC(=O)c1cc(O)c(O)c(OC(=O)c2cc(O)c(O)c(O)c2)c1)c1cc(O)c(O)c(OC(=O)c2cc(O)c(O)c(O)c2)c1 (some centres undefined)	n	1.3µM	0.5µM[quencher]	u	16µM[quencher]	u
CC(=O)O[C@@H]1C(CO[Si](C)(C)C(C)(C)C)=C(Br)C(=O)[C@@H]2O[C@]12C	n	28µM	n	u	n	n
COc1ccc(-c2ccc3c(N)c(C(=O)NC(C)C)sc3n2)cc1OC	n	10µM	18µM[quencher]	u	n	n
COc1cc2c(cc1OC)C1(C)N(CC2)C(C(C)=O)=NN1c1ccc(Cl)cc1 (centres undefined)	n	10µM	u	n	n	n
S=C(c1ccc(-c2ccccc2Cl)o1)N1CCOCC1	n	25.1µM	u	n	n	n
CC(=O)c1c(C)[nH]c(C2=NNC(=NC(C)(C)C)SC2)c1C	n	u	n	u	n	n
O=[N+]([O-])c1cc([N+](=O)[O-])c2c(=Nc3ccccc3)n(-c3ccccc3)n(O)c2c1	n	14.1µM	15.8µM[quencher]	u	n	n
COc1cc(N=Nc2cccc(S(N)(=O)=O)c2)c2ccccc2c1N	n[14.2 µM]	1.6µM	10µM[quencher]	u	n	n
CCN(CC)c1nc(N)c2c(N)n(-c3ccccc3C)c(=S)c(C#N)c2c1C#N	n	n	n	n	n	n
CSc1cccc(NC(=O)c2c(Cl)cnn2C)c1	n	n	n	n	n	n
COc1ccc(CNc2nc(-c3ccc(N(C)C)cc3)nc3ccccc23)c(OC)c1	8.91µM	x	x	x	x	x
O=C1SC(SCc2ccccc2)=N/C1=C\c1ccco1	n	u	n	n	n	n
Cn1c(N)c(C(=O)COC(=O)c2cc(-c3ccccc3)nc3ccccc23)c(=O)n(C)c1=O	n	n	u	u	n	n
CCCSC1=N/C(=C\c2ccsc2)C(=O)S1	n	n	n	n	n	n
O=C1C2=C(Nc3ccccc3SC2c2c(F)cccc2Cl)c2ccccc21 (centres undefined)	x	u	u	u	n	n
Cc1c(N(C(=O)CNC(=O)c2ccccc2)C2(C(=O)NC3CCCCC3)CCCCC2)c(=O)n(-c2ccccc2)n1C	n	n	n	n	n	n
SMILES	RGS12 GoLoco inh	Tau fibril ThT	Tau fluor cs	Tau fibril FP	TexasRed fluor	TRb SRC2 PPI
O=C(CN1C(=O)NC(CCc2ccccc2)C1=O)NC1CC1 (centres undefined)	n	n	n	n	n	n
COc1ccc(C(c2nnnn2CS(=O)(=O)c2ccc(C)cc2)N2CCN(c3ncccn3)CC2)cc1 (centres undefined)	n	n	n	n	n	n
Cc1cc(S(=O)(=O)N2CCCC2)c(C)s1	x	n	n	n	n	n
O=C(NN1C(=O)/C(=C/c2ccc(O)c([N+](=O)[O-])c2)SC1=S)c1ccccc1Cl	n	4µM	u	n	n	n
Cc1[nH]nc(Nc2ccc(C(C)C)cc2)c1[N+](=O)[O-]	n	13µM	u	n	n	n
COC(=O)/C(=C\c1ccc(O)cc1)c1nc2ccccc2[nH]1	n	u	n	n	n	n
O=C(O)c1oc2ccccc2c1CSCc1ccccc1	n	n	n	n	n	n
CC(=O)c1cc(NC(=O)c2ccc(C)cc2)c(=O)oc1C	n	31.6µM	n	u	n	n
CCOc1cc(/C=N/NC(=O)CNc2ccc(C)cc2)ccc1OC(=O)c1ccccc1	n	u	u	n	n	n
Cc1ccc(-n2[nH]c(C)c(/C=N/n3c(C)nc4ccccc4c3=O)c2=O)cc1	n	25µM	n	u	n	n
NS(=O)(=O)c1cccc(NC(=O)CCSc2ccc(Cl)cc2)c1	n	n	n	n	n	n
CCCn1c(=O)c(/C(N)=N/O)nn(-c2cccc(C(F)(F)F)c2)c1=O	n	n	n	n	n	n
CCCC(=O)Nc1sc2c(c1C(=O)OC)C(C(=O)OC)CC2 (centres undefined)	n	n	n	u	n	n
CCN1C(=O)N/C(=C/c2ccc(C)o2)C1=O	n	u	n	u	n	n
COC(=O)c1ccccc1NC(=O)/C=C/c1ccco1	n	n	n	n	3.2µM[quencher]	u
COc1ccc(C(=O)CSc2nnn(-c3cccc(NC(C)=O)c3)n2)cc1	n	u	n	n	n	n
O=C(Nc1ccccc1)Nc1cccc(Cl)c1	n	n	u	u	n	n
CC1(C)CC(=O)C2=C(C1)NC1=C(C(=O)c3ccccc31)C2c1ccccc1 (centres undefined)	n	u	u	n	n	n
CCOC(=O)C1=C(C)NC(C)=C(C(=O)OC)C1c1cccc(Cl)c1Cl (centres undefined)	n	n	14µM[quencher]	n	n	n
CC(=O)Oc1ccc(C(=O)Cc2ccc3ccccc3n2)c(O)c1C	n	1.41µM	n	n	n	n
O=C(Nc1nc(=O)n(C(=O)C2CC2)s1)c1ccccc1	n	11µM	n	u	n	n
COc1ccc(CS(=O)(=O)/C(Cl)=C(/Cl)C(=O)Nc2ccc(OC)nc2)cc1	n	7.9µM	n	u	n	n
CC(=O)Nc1ccc2nc3c(=O)n(C)c(=O)n(C)c3nc2c1	n	18µM	n	u	n	n
COc1cc(/C=N/Nc2nc3ccccc3o2)cc(OC)c1O	n	14µM	u	n	n	n
CCC(C)Nc1nc(N)c([N+](=O)[O-])c(Nc2cc(OC)ccc2OC)n1 (centres undefined)	n	15.8µM	17.8µM[quencher]	n	n	n
CC(C(N)=O)N1C(=O)C2C3C=CC(C3)C2C1=O (centres undefined)	n	n	n	n	n	n
CCOC(=O)c1nc(N)c(=O)n(-c2ccccc2)n1	n	n	n	n	n	n
CCOC(=O)c1nc2sc(C)c(C)c2c(=O)[nH]1	n	n	n	n	n	n
Cc1ccc(C2C(C#N)=C(N)SC(N)=C2C#N)c(C)c1	n	n	n	n	n	n

Screening results deposited in PubChem by National Center for Advancing Translational Sciences (NCATS).
